Screens: PubChem BioAssay, several laboratories
CYP2C9 inhib: blocks human cytochrome P450 2C9 | CYP2C9 Supersomes, luciferin-H conversion, luminescence | 96,000 tested, 20% active | inhibition, % at 5 µM | AID 777 | P11712;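 active means blocking of liver enzyme CYP2C9 beyond about 50% at 5 µM, limit read from the data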
CYP2C19 activ: activators of human cytochrome P450 2C19. AID 1025. P33261. recombinant CYP2C19, luciferin-H EGE luminescence; hits give high values; 0 = fully inhibited enzyme, 1 = untreated enzyme. activation factor at 5 µM. 96,000 tested, under 10 active;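 active means activation factor of at least 2 at 5 µM in the primary screen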;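 further: 0 = wells with 2.5 mM tranylcypromine and 1 = vehicle-only wells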
CYP2C9 activ: increases human cytochrome P450 2C9 activity | P11712 | recombinant CYP2C9, luciferin-H conversion, luminescence; hits give high values; factor 1 = untreated enzyme, 0 = blocked | activation factor at 5 µM | 96,000 tested, 1.4% active;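 active means activation factor of 2 or more for CYP2C9 at a 5 µM dose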;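 further: 0 = sulfaphenazole-blocked wells and 1 = vehicle-only wells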
CYP2C19 inh: inhibitors of human CYP2C19; CYP2C19 Supersomes, luciferin-H EGE luminescence, 30 min; P33261; AID 778; inhibition, % at 5 µM; 96,000 tested, 21% active;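 active means CYP2C19 inhibition above a set limit at 5 µM in the primary screen, cut at about 50% in these data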;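 further: plate controls were negative control wells for no effect and 2.5 mM tranylcypromine positive control for full effect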
sEH inh: inhibitors of human soluble epoxide hydrolase; recombinant human sEH enzymatic activity assay; inhibition, % at 2 µM; 91,000 tested, 0.34% active; AID 707; in the data active means inhibition above about 80%
Target sequence (P34913 whole entry, looked up): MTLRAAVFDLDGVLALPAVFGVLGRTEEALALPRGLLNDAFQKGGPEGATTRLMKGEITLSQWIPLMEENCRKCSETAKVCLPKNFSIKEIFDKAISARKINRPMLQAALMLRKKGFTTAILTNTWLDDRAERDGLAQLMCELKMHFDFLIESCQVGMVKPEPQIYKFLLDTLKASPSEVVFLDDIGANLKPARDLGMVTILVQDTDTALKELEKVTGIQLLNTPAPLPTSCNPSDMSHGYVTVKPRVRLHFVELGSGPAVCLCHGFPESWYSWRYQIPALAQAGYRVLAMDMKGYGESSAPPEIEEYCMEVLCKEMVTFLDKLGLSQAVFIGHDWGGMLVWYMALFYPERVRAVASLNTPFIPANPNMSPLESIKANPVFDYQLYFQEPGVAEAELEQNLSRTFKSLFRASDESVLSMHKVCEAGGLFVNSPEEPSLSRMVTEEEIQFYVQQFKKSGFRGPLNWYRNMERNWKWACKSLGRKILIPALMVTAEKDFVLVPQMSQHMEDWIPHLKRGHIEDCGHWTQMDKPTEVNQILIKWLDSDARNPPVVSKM
sEH activator: activators of human soluble epoxide hydrolase | P34913 | purified human sEH enzymatic activity, activator screen | activation, % at 2 µM | 91,000 tested, 0.04% active | AID 717; in the data active means activation above about 37%
Numbers without * were called inactive. An excerpt weighted towards active compounds, which were near 27% of everything screened.

For COc1ccccc1N(C)S(=O)(=O)c1ccc(C(=O)NCC(C)C)cc1 the results were CYP2C9 inhib 83.2*, CYP2C19 activ 0.5, CYP2C9 activ 0.2, CYP2C19 inh 52.3*, sEH inh 7.9 and sEH activator -5.4.
`COC(=O)CSc1nnc(CNC(=O)c2cccs2)n1-c1cc(OC)ccc1OC` gave CYP2C9 inhib -5.5, CYP2C19 activ 1.1, CYP2C9 activ 1.1, CYP2C19 inh -5.6, sEH inh -1.9 and sEH activator -1.3.
Screening Cc1ccc(/S(C)=N/S(=O)(=O)c2ccc(C)cc2)cc1 (stereo not drawn) returned CYP2C9 inhib -59.0, CYP2C19 activ 0.7, CYP2C9 activ 1.6, CYP2C19 inh 28.2, sEH inh -8.4 and sEH activator 8.9.
CCOC(=O)c1cc(NC(=O)c2ccoc2C)cc(C(=O)OCC)c1 was read as CYP2C9 inhib 52.1*, CYP2C19 activ 0.6, CYP2C9 activ 0.5, CYP2C19 inh 40.0, sEH inh -6.7 and sEH activator 9.8.
Screening CCN1CCCC1CNC(=O)CCc1nc(-c2ccc(C)cc2)no1 (stereo not drawn) returned CYP2C9 inhib 10.1, CYP2C19 activ 0.7, CYP2C9 activ 0.9, CYP2C19 inh 25.3, sEH inh 5.2 and sEH activator -1.8.
For COc1cc(OC)c(C(=O)Nc2ccc(S(=O)(=O)Nc3ncccn3)cc2)cc1OC the results were CYP2C9 inhib 2.6, CYP2C19 activ 1.1, CYP2C9 activ 1, CYP2C19 inh -5.4, sEH inh -2.5 and sEH activator 0.0.
Screening CN1CCN(C(=O)C2CCC(CNS(=O)(=O)c3cccc4cccnc34)CC2)CC1 (stereo not drawn) returned CYP2C9 inhib -26.9, CYP2C19 activ 1.1, CYP2C9 activ 1.3, CYP2C19 inh -11.0, sEH inh 3.9 and sEH activator -5.2.
For CN1CCN(c2ccccc2NS(=O)(=O)c2ccc3c(c2)CCN3C(=O)C2CCC2)CC1 the results were sEH inh 2.0 and sEH activator 0.5.
For CCOc1c(C(=O)CC)cc2c(C)cc(=O)oc2c1C the results were sEH inh -1.8 and sEH activator 4.3.
COC(=O)c1sc(N2C(=O)C(O)=C(C(=O)c3ccc(C)o3)C2c2ccc(F)cc2)nc1C (stereo not drawn) was read as CYP2C9 inhib 80.1*, CYP2C19 activ 0.7, CYP2C9 activ 0.2, CYP2C19 inh 25.2, sEH inh 1.9 and sEH activator -2.6.
CC(=O)N=C1SC2CS(=O)(=O)CC2N1c1cccc(Cl)c1Cl (stereo not drawn) was read as CYP2C9 inhib 66.5*, CYP2C19 activ 0.9, CYP2C9 activ 0.3, CYP2C19 inh 11.1, sEH inh 5.9 and sEH activator -4.3.
For C=CCSc1nc(N)c(C#N)c(-c2ccc(C)cc2)c1C#N the results were CYP2C9 inhib 63.4*, CYP2C19 activ 0.6, CYP2C9 activ 0.4, CYP2C19 inh 43.3, sEH inh -11.8 and sEH activator 11.8.
Cc1ccc2c(C)nc(Nc3nc(CSc4nnnn4-c4ccccc4)cc(=O)[nH]3)nc2c1 was read as CYP2C9 inhib 87.5*, CYP2C19 activ 0.4, CYP2C9 activ 0.1 and CYP2C19 inh 59.8*.
COc1cccc(CNC(=O)C2CCCN(c3nc4ccccc4o3)C2)c1 (stereo not drawn) was read as CYP2C9 inhib 27.2, CYP2C19 activ 0.7, CYP2C9 activ 0.7 and CYP2C19 inh 28.1.
For O=C(CSCc1ccccc1)Nc1cccc(C(=O)Nc2ccccc2C(=O)O)c1 the results were CYP2C9 inhib 95.2*, CYP2C19 activ 0.9, CYP2C9 activ 0, CYP2C19 inh 10.1, sEH inh 6.2 and sEH activator -4.5.
COc1cccc(N2CC(O)Cn3c2nc2c3c(=O)n(CCCc3ccccc3)c(=O)n2C)c1 (stereo not drawn) was read as CYP2C9 inhib 25.4, CYP2C19 activ 0.9, CYP2C9 activ 0.7, CYP2C19 inh 14.4, sEH inh 0.9 and sEH activator -0.6.
For CCOC(=O)c1[nH]c2ccc(OC)cc2c1NC(=O)CN1CCc2ccccc2C1 the results were CYP2C9 inhib 81.1*, CYP2C19 activ 0.2, CYP2C9 activ 0.2 and CYP2C19 inh 76.7*.
`Cc1nc2ccccc2c(=O)n1C1CCCCCC1` gave CYP2C9 inhib 13.3, CYP2C19 activ 0.4, CYP2C9 activ 0.9, CYP2C19 inh 58.3*, sEH inh 11.7 and sEH activator -11.4.
For Cc1ccc(S(=O)(=O)N2CCC[C@H]2C(=O)OC(C)C(=O)Nc2ncc(Cl)cc2Cl)cc1 (stereo partly drawn) the results were CYP2C9 inhib -23.2, CYP2C19 activ 0.3, CYP2C9 activ 1.2, CYP2C19 inh 71.4*, sEH inh -8.9 and sEH activator 7.2.
For CCOC(=O)C1=NN(c2ccccc2)C(=O)/C1=C\c1ccc(N(C)C)cc1 the results were CYP2C9 inhib 19.0, CYP2C19 activ 1, CYP2C9 activ 0.8, CYP2C19 inh 2.8, sEH inh -1.2 and sEH activator -0.7.
`CCCCOc1nc2ccccc2nc1C(C#N)S(=O)(=O)c1ccccc1` (stereo not drawn) gave CYP2C9 inhib 77.4*, CYP2C19 activ 0.2, CYP2C9 activ 0.2, CYP2C19 inh 77.8*, sEH inh 2.3 and sEH activator -1.6.
CC(C)(C)C(=O)[C@@H]1[C@@H]2C(=O)N(C3CCCCC3)C(=O)[C@@H]2[C@H]2c3ccccc3C=CN12 was read as CYP2C9 inhib 82.0*, CYP2C19 activ 0.3, CYP2C9 activ 0.2, CYP2C19 inh 66.5*, sEH inh -0.7 and sEH activator -0.4.
CCCOc1ccc(N2C(=O)CC(S/C(N)=N/N=C(\C)c3cccs3)C2=O)cc1 (stereo not drawn) was read as CYP2C9 inhib 27.0, CYP2C19 activ 0.9, CYP2C9 activ 0.7, CYP2C19 inh 5.6, sEH inh -4.4 and sEH activator 6.9.
`O=C(CSc1nc(-c2ccccc2)nc2c1CCCC2)N1CCOCC1` gave CYP2C9 inhib 17.9, CYP2C19 activ 1.1, CYP2C9 activ 0.8, CYP2C19 inh -6.4, sEH inh -9.6 and sEH activator 9.1.
Screening N=c1oc2ccccc2cc1-c1nc2ccccc2c(=O)[nH]1 returned CYP2C9 inhib 18.6, CYP2C19 activ 0.7, CYP2C9 activ 0.8, CYP2C19 inh 27.3, sEH inh -12.9 and sEH activator 11.8.
Screening O=C(CCl)N(c1ccccc1)c1c[nH]c2ccccc12 returned CYP2C9 inhib 94.6*, CYP2C19 activ 0.6, CYP2C9 activ 0.1, CYP2C19 inh 44.1, sEH inh 5.1 and sEH activator -1.6.
CCn1c(SCc2nc3ccccc3[nH]2)nnc1-c1ccccc1OC was read as CYP2C9 inhib 70.1*, CYP2C19 activ 0, CYP2C9 activ 0.3, CYP2C19 inh 100.4*, sEH inh 15.8 and sEH activator -16.9.
Cc1cccc(N2CN=c3s/c(=C\c4ccncc4)c(=O)n3C2)c1 was read as CYP2C9 inhib 31.1, CYP2C19 activ 0.4, CYP2C9 activ 0.7, CYP2C19 inh 59.1*, sEH inh 15.5 and sEH activator -13.1.
CCn1cc(C(=O)Nc2ccc(-n3cnnn3)c(OC)c2)c(=O)c2ccc(C)nc21 was read as CYP2C9 inhib 13.1, CYP2C19 activ 1, CYP2C9 activ 0.9, CYP2C19 inh 1.5, sEH inh -0.4 and sEH activator 1.6.
